The whole screen tested about 69,000 compounds, of which about 8,600 (12%) showed an effect of 50% or more. This excerpt belongs to a sample that is enriched for strong results.

The subject of the experiment is Plasmodium berghei. Kind of experiment: Screen against P. berghei liver stage (PbLuc), transformed with Luciferase, at 10uM. The conditions noted are these: tested at 10 uM. It counts as functional, HepG2.
Take `O=C(CC1CC1)N1CC[C@H]2[C@@H]1CCC(=O)N2Cc1ccncc1`: the INHIBITION is listed as 29%.
Consider `Cn1c(Cn2ccnc2)nnc1C1CCN(C(=O)c2ccoc2)CC1`, for which the INHIBITION is -62.8%.
For `CNc1oc(-c2ccc(OC)c(S(=O)(=O)N(C)C)c2)nc1C#N` the value was 8.46%; for `CSCCC(=O)N1CCc2c(ncnc2N2CCOCC2)C1`, -103%; for `O=C(c1ccco1)N1C[C@H]2CCCN(CC3CC3)[C@H]2C1`, 25.5%.
Turning to `O=S(=O)(C1CC1)N1CCO[C@@H]2CN(Cc3cccs3)C[C@@H]2C1`, the INHIBITION was found to be -23.4%.
As to `Cc1c(C(C)Nc2ncnc3sccc23)cnn1C` (stereo unspecified), the INHIBITION is recorded as 55.5%.
For `O=C(O)c1cccnc1CN1CCCCC1CCc1cccs1` (stereo unspecified) the value was 5.78%; for `Cc1cccc2sc(NC(=O)CN3CCC(C)CC3)nc12`, 14.1%.
Regarding `Cc1occc1C(=O)N1CCc2c(COCC3CC3)cncc2C1`, the INHIBITION was 27.9%.
On to `O=C(CC1CC1)N1CCC2(CC1)CN(c1ncccn1)CCO2`, for which the INHIBITION was determined as 50%.
Regarding `CN(C)C(=O)CN1CCC2(CC1)COc1ccccc1S(=O)(=O)N(C)C2`, the INHIBITION amounted to 17.4%.
With `Cc1cc(C)cc(OCCN(C)Cc2cscn2)c1`, the INHIBITION is listed as 28.1%.
Take `Cc1cc(CN(C)C(C(=O)O)c2ccc(C(C)(C)C)cc2)on1` (stereo unspecified): the INHIBITION worked out at 58.4%.
For `CN(C)CCN1CCOC2(CCN(c3nccs3)CC2)c2ccccc21` the value was 58.5%; for `CC(CC1CC1)NCCCN1CCCN(C)CC1` (stereo unspecified), -7.94%.
Consider `CN(C)CCN1C2(CCN(Cc3nccs3)C2)c2ccccc2S1(=O)=O` (stereo unspecified), for which the INHIBITION stood at 80%.
For `CCS(=O)(=O)NC(CCSC)C(=O)Nc1ccc(C)cc1C` (stereo unspecified) the value was 31.2%; for `Cn1ccnc1CN1C(=O)CO[C@H]2CN(CCCc3ccccc3)C[C@H]21`, 27.5%; for `CC(NC(=O)NCc1cccnc1N(C)C)c1cccs1` (stereo unspecified), 37.9%.
For `CC1(C)Cc2nc(C(C)(C)C)ncc2C(NC(=O)C2(N)CC2)C1` (stereo unspecified) the value was -10.9%; for `Cc1nn(CCC#N)c(C)c1CCC(=O)N(C)C`, 49.5%; for `CC1CN(C)CCN1C(=O)COc1cccc(Oc2ccccn2)c1` (stereo unspecified), 61.2%.
Regarding `CC(C)(C)Nc1c(C2CCN(C(=O)C3CC3)CC2)nc2ccccn12`, the INHIBITION amounted to 26.355%.
Take `CN1CCC2(Cc3ccccc3CN(C(=O)CCN)C2)C1` (stereo unspecified): the INHIBITION is recorded as 40%.
With `Cc1ncsc1CCN(C)C(=O)CN1CC2(CCNCC2)OC1=O`, the INHIBITION is listed as -5.52%.
For the compound `Cc1cccc(C(C)CNC(=O)N2CCC3(C2)OCCO3)c1` (stereo unspecified), the INHIBITION is recorded as 52.6%.
`COc1ccc(CN(C)[C@@H]2CN(C(=O)c3ccccc3)C[C@H]2O)cc1`: the INHIBITION was 25.6%.
For `Cc1noc([C@@]23CCO[C@@H]2CCN(C(=O)c2cc(C)on2)C3)n1` the value was 61.9%; for `Cc1cc(C(=O)N2CCCC(C)C2)ccc1NCc1nc(C(C)C)no1` (stereo unspecified), 18.2%; for `O=C(O)CNc1cc(-c2cc(C(=O)NC3CC3)ccn2)c2cc[nH]c2n1`, -21.1%.
With `COc1nn(C)cc1C(=O)NCC1(O)CCOCC1`, the INHIBITION was 15.7%.
For `Cc1cc(N2CCC(NC(=O)CCc3ccco3)CC2)nc(C)n1`, the INHIBITION came to 38.7%.
Turning to `CC(C)Oc1ccc(C(=O)NCc2ccc3c(c2)CCCN3C)cn1`, the INHIBITION amounted to 29.2%.
In the case of `Cc1ccc(N2CCO[C@H]3CN(Cc4cc(C)on4)CC[C@H]3C2=O)cn1`, the INHIBITION amounted to 48.6%.
For `O=C(NC1CC1)c1cc2c(s1)CCN2C(=O)C1CC1`, the INHIBITION is reported as 51.4%.
In the case of `CCn1c(C)cc(C(=O)N2CCCC(n3ccnc3C)C2)c1C` (stereo unspecified), the INHIBITION was found to be -11.3%.
For the compound `Cc1ccc(C(=O)Nc2cn[nH]c2)cc1F`, the INHIBITION is 0.5%.
`CC(NC(=O)CCCn1cnc2ccccc2c1=O)c1ncn[nH]1` (stereo unspecified): the INHIBITION was 11.1%.
On to `CCOCC1CN(C(=O)c2cnccn2)Cc2cnn(CC3CC3)c21` (stereo unspecified), for which the INHIBITION stood at 6.6%.
Regarding `Cc1ccc2nc(C3CCN(CC(C)C)CC3)nc(O)c2c1`, the INHIBITION is given as -8.07%.
In the case of `c1c[nH]c(-c2cn(CCSc3cnn[nH]3)nn2)n1`, the INHIBITION is 33.2%.
With `Cc1ccc(C(=O)N2C[C@@H]3COC[C@]3(COc3cccnc3)C2)cn1`, the INHIBITION is reported as 23.9%.
Consider `CCN(CC1CCOC1)C(=O)Cn1nnn(-c2cccs2)c1=O` (stereo unspecified), for which the INHIBITION was 12.8%.
Regarding `CC(C)c1cc(=O)[nH]c(-c2ccccc2CN2CCCCCC2)n1`, the INHIBITION is on record as 23.1%.
`CN(Cc1ccccc1F)C(C(N)=O)c1ccccc1` (stereo unspecified): the INHIBITION amounted to 50.8%.
Take `NC(=O)C(NC1CCN(Cc2ccc(F)cc2)CC1)c1ccccc1` (stereo unspecified): the INHIBITION is recorded as -106%.
As to `COc1ccc(F)c(F)c1CN1CCC2(CC1)[C@H](O)C[C@@H]2OCCN`, the INHIBITION worked out at 7.31%.
On to `Cc1ccc(CN(CCCn2ccnc2)Cc2cnc(N(C)C)nc2)s1`, for which the INHIBITION is listed as -16.5%.
Regarding `Cc1ccn(CCC(=O)NC(C)Cc2ccco2)n1` (stereo unspecified), the INHIBITION was found to be 24.5%.
For `Cc1nccnc1C1CCN(C(=O)C(C)C)CC1` the value was 29.35%; for `Cc1cc(C(=O)NCCN2CCCC(C)C2)nn1C(C)(C)C` (stereo unspecified), -5.26%.
As to `CC(=O)N1CCN(Cc2cccs2)CC2(CC(=O)N(C)C2)C1` (stereo unspecified), the INHIBITION is on record as -2.35%.
`Cc1ccccc1NC(=O)N1CCN(Cc2noc(C3CC3)n2)CC1`: the INHIBITION is reported as 58.5%.
On to `Cc1cccc(CN2CCC(N(C)Cc3nnc(C4CC4)n3C)C2)c1` (stereo unspecified), for which the INHIBITION is 38.5%.
In the case of `CO[C@@H]1CCN(Cc2cnn(C)c2)[C@@H]2CN(Cc3cccnc3)C[C@@H]21`, the INHIBITION is on record as 5.96%.
Turning to `Cc1cc2nc(C(C)C)cc(NCCc3ccncc3)n2n1`, the INHIBITION amounted to 34%.
For `CCCc1nnc(NC(=O)Cc2c(C)nc(C)[nH]c2=O)s1`, the INHIBITION was determined as 16.585%.
Turning to `Cc1ccc(Cl)cc1N1CCC(CNC(=O)Cn2cccn2)C1` (stereo unspecified), the INHIBITION is recorded as 10.083%.
As for `CN(Cc1cn2c(n1)CN(Cc1ccc(F)cc1)CC2)Cc1ccco1`, the INHIBITION amounted to 59%.
Turning to `COCCSCC(=O)NCc1ccnc(N(C)C)c1`, the INHIBITION is on record as 46.4%.
As for `Cc1nc2[nH]cnc(NCCCN3CCOCC3)c-2n1`, the INHIBITION is on record as 5.03%.
As to `COCCN1CCN(CC(C)(O)c2cccc(C(F)(F)F)c2)CC1` (stereo unspecified), the INHIBITION is 37.3%.
As for `CS(=O)(=O)N1CC2(CCCN2Cc2ccc(Cl)cc2)Cc2ccccc21` (stereo unspecified), the INHIBITION is 23.4%.
As for `CC(CN1CCOCC1)NC(=O)N(C)Cc1ccc(Cl)s1` (stereo unspecified), the INHIBITION was -12.6%.
For the compound `CCc1ccc(C(C)NC(=O)c2ccc(CS(C)(=O)=O)o2)cc1` (stereo unspecified), the INHIBITION turned out to be 50.8%.
For `O=C(Nc1cnccn1)[C@H]1CC[C@@H]2[C@@H](CCN2Cc2ccccn2)O1` the value was -5.08%; for `Cc1cccc2[nH]c(C3CCCN(Cc4ccccc4C(=O)O)C3)nc12` (stereo unspecified), 37.6%; for `Fc1ccc(-c2nnc(CN3CCn4c(nnc4C4CC4)C3)o2)cc1`, 0.0932%.
Consider `CSCCC1c2nc[nH]c2CCN1Cc1ccccc1C#N` (stereo unspecified), for which the INHIBITION is 40.9%.
For `CCn1cc(CN2CCC(C3CCN(C)CC3)CC2)cc1C#N` the value was 66.1%; for `Cn1cc(C(=O)N2CCCC2c2[nH]ncc2C(N)=O)cn1` (stereo unspecified), 7.52%; for `c1ccc(-c2cnc(CN(Cc3cccnc3)CC3CCCO3)o2)cc1` (stereo unspecified), -5.26%.
As for `CC(=O)N1CCCC(c2cccc(-n3ccnc3)n2)C1` (stereo unspecified), the INHIBITION was 36.7%.
As for `CCn1ncnc1C1CC(=O)NCc2nc(N3CCCC3)sc21` (stereo unspecified), the INHIBITION came to -32.5%.
For `CN1C(=O)CC(C(=O)O)C12CCN(Cc1cc(Cl)ccc1F)CC2` (stereo unspecified) the value was 50.5%; for `Cc1cnnn1Cc1nnn2c1CN(Cc1ccccn1)CCC2`, 42.6%; for `CCCc1nccn1-c1ccc(C(C)O)cc1` (stereo unspecified), -20.6%.
For the compound `CCn1ccnc1CN1CCN(C(C)C(=O)NCC(F)(F)F)CC1` (stereo unspecified), the INHIBITION is listed as 19.7%.
Consider `CC(C)CCNC(=O)C1CCN(c2ccc3nnc(C(C)C)n3n2)CC1`, for which the INHIBITION is recorded as 21%.
For `COc1cccc(CC2(C(=O)O)CCN(c3nccs3)CC2)c1` the value was 22.3%; for `Fc1ccc(C2CCCCN2Cc2cc(-c3ccccn3)no2)cc1` (stereo unspecified), 51.8%; for `O=C(NCc1ccncc1)Nc1cc(C(F)(F)F)c[nH]c1=O`, 11.083%.
Consider `CN(C)C(=O)CN1CCCCC1c1nc(N)ncc1-c1ccccc1` (stereo unspecified), for which the INHIBITION worked out at 19.3%.
As to `Cc1c[nH]c(CN2CCCCC2CCN(C)C)c(C)c1=O` (stereo unspecified), the INHIBITION is reported as 38.8%.
As to `CC(C)c1cc(C(=O)NCC2CCCN(c3ncccn3)C2)n(C)n1` (stereo unspecified), the INHIBITION amounted to 70%.
As for `O=C(COc1ccc2c(c1)CCC2)NCc1ccco1`, the INHIBITION was determined as 33.2%.
As to `Cn1c(=O)c2cc(C(=O)NCCOCC(F)(F)F)ccc2n(C)c1=O`, the INHIBITION is on record as 27.8%.
For `Cc1cc(NC(=O)NCc2ccc(S(=O)(=O)N3CCCC3)s2)no1`, the INHIBITION was determined as 68%.
In the case of `O=C(CC1CC1)N1CCN(Cc2cccnc2)c2ncccc2C1`, the INHIBITION is 0.618%.
Regarding `Cc1nc(NC(=O)OC(C)(C)C)sc1C(N)=O`, the INHIBITION is on record as -0.514%.
For `Cc1cccc(CN2CCO[C@H]3[C@@H](OCc4ccncc4)CC[C@@H]32)n1` the value was 85.6%; for `CN(C)c1ccc(C(=O)N2CCCC(n3cncn3)C2)nn1` (stereo unspecified), 0.411%.
Regarding `Cc1nc(CN2CCCC(Cn3cncn3)C2)nc2ccccc12` (stereo unspecified), the INHIBITION was 29.95%.
For `O=C1NC2(CCN(CC3CC3)CC2)CC1c1ccccc1` (stereo unspecified) the value was 52.6%.
On to `COCC(NC(=O)c1cn(-c2cccc(Cl)c2F)nn1)C1CC1` (stereo unspecified), for which the INHIBITION was 51.2%.
`O=C1CCC2(CCC(NC3CCOC3)CC2)N1Cc1ccccc1` (stereo unspecified): the INHIBITION is recorded as -17.1%.
Take `CCSCCC(=O)NS(=O)(=O)c1ccc2c(c1)OCCO2`: the INHIBITION was 41.9%.
For `CNc1cc(N2CCCC2CNCc2cccnc2C)ncn1` (stereo unspecified) the value was 21.5%.
Turning to `CC1(C(=O)N2CCOCC2)CN(Cc2ncc[nH]2)CCO1` (stereo unspecified), the INHIBITION is given as 27.8%.
In the case of `CC(C)CNC(=O)C1CC(=O)N(c2n[nH]c3ccccc23)C1` (stereo unspecified), the INHIBITION is -11.7%.
For `Cc1cc(C(=O)N2CCc3ncc(CN4CCOCC4)n3CC2)no1` the value was 35.8%; for `O=C(NCc1cn2c(n1)CN(Cc1nccs1)CC2)C1CCC1`, 11.4%; for `COc1ccccc1NC(=O)N(CCO)Cc1ccsc1`, 77.6%.
For `Cc1cc(N2CCCN3CCC[C@H]3C2)n2nc(C)c(C)c2n1` the value was 48.1%; for `O=C(NCCNc1ncccn1)N1CCCC1`, -0.113%; for `Cc1cc(C)cc(CN2C[C@@H]3OCCN(CC(=O)N(C)C)[C@@H]3C2)c1`, 66.6%.
For `CCOCCN1CCN(c2ccc(C#N)cn2)CC1`, the INHIBITION stood at 45.4%.
For `Cc1cc(O)c(OCC(=O)/N=c2\[nH]cc(C)s2)cn1` the value was -48.2%; for `Cc1ccc2oc(SCC(N)=O)nc2n1`, 18.4%; for `Cc1cc(NC(=O)c2ccc(F)cc2F)n(C)n1`, 29.3%.

The record behind these values is ChEMBL document CHEMBL4513216, “Probing the Open Global Health Chemical Diversity Library for Multistage-Active Starting Points for Next-Generation Antimalarials” (ACS Infect Dis, 2020).
